Assay outcomes as filed in PubChem BioAssay.
This is one part of a sample in which hits are shown more often than they occur.
FECH block: inhibitors of human ferrochelatase, primary screen, biochemical, purified FECH, Ni-mesoporphyrin absorbance; hit rate 3.3% among 20,000; Ni-mesoporphyrin absorbance 550 nm; Ferrochelatase, mitochondrial (Homo sapiens), P22830; calls only at 10 µM (by protocol);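 active means enzyme reaction rate more than 3 SD below the solvent-only control wells on the same plate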;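 further: lower slope than DMSO wells means FECH inhibition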
Target sequence (P22830 whole entry, looked up): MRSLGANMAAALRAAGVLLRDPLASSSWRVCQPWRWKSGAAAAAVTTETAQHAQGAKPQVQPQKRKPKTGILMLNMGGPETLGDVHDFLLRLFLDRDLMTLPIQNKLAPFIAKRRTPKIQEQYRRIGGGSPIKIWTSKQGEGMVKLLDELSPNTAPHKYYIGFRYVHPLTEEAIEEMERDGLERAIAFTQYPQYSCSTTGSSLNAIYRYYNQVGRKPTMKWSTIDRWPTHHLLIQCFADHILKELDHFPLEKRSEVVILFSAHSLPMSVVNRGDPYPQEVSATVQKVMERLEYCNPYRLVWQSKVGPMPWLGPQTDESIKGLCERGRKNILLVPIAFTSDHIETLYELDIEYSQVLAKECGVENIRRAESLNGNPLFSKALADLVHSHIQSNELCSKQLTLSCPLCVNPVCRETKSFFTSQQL
Of the large screens only hits and unclear results are named; the others gave an inactive call.

CC(=O)Nc1c2n(c3ccccc13)CC(C)(C(=O)NCCC(C)C)N(Cc1cccc(Cl)c1)C2=O (stereo not given)	none
O=c1[nH]c(CNc2nccc(CCC(F)(F)F)n2)nc2ccccc12	none
CCc1ccc(-c2noc3c(=O)n(CCC(=O)Nc4ccc(S(N)(=O)=O)cc4)cnc23)cc1	none
Cc1ccc(C(=O)Nc2nc3n(n2)C(c2ccc(Cl)cc2)C=C(c2ccc(C)cc2)N3)cc1 (stereo not given)	FECH block active
Cc1cnccc1NCCn1ccnc1-c1sccc1C	none
O=S1(=O)N(Cc2ccccc2Cl)CCCN1Cc1ccc(F)cc1Cl	FECH block active
O=S(=O)(Nc1nc2n(n1)C(c1ccc(F)cc1)C=C(c1ccccc1)N2)c1ccc(Cl)cc1 (stereo not given)	none
Cc1ccc(NS(=O)(=O)c2ccc(N)c(S(N)(=O)=O)c2)c(C)c1	FECH block active
Cc1ccc(Cn2c(CNC(=O)c3ccc(F)cc3)nc3cccnc32)cc1	none
CCn1nc(C(=O)O)c2c1CCN(C(=O)C(c1cccnc1)N1CCCC1)C2 (stereo not given)	none
CCC(=O)Nc1nc2n(n1)C(c1ccccc1Cl)C=C(c1ccc(Cl)cc1)N2 (stereo not given)	none
CC1CCN(C(=O)c2[nH]cnc2C(=O)NCc2ccccc2)CC1	none
Cn1cnc(S(=O)(=O)Nc2ccc(S(N)(=O)=O)cc2)c1	none
COCCNC(=O)C1CCCN(C2CCN(c3nccnc3C)CC2)C1 (stereo not given)	none
Cc1cc(CNC(=O)[C@H]2C[C@@](C)(C(=O)O)N(C)[C@H]2c2ccccc2)n[nH]1	none
O=C(NC1CC1)c1cc2n(n1)CCN(C(=O)c1cc3sccc3[nH]1)C2	none
CC(C)OCCCNc1nc(Nc2ccc(Cl)cc2)c2cnn(-c3ccccc3)c2n1	FECH block active
CCOc1ccc(NC(=O)N2CCn3nc(C(=O)OC)cc3C2)cc1	none
Clc1ccc(Nc2nc(NCC3CCCO3)nc3c2cnn3-c2ccccc2)cc1 (stereo not given)	FECH block active
CCOc1ccccc1NC(=O)CN1CCCN(Cc2cccc(C)c2)S1(=O)=O	FECH block active
O=C(c1csc(S(=O)(=O)NC2CC2)c1)N1CCCC1	none
CN1CCCC1CCNC(=O)CCC(=O)NC1CCCC1 (stereo not given)	none
CC(C)NC(=O)c1nc[nH]c1C(=O)N1CCCCCC1	none
Cc1ccc(-c2nc(CNC(=O)c3cnccn3)[nH]c2-c2ccccn2)cc1	none
COc1nc2ccccc2nc1SCC(=O)NCCc1ccc(S(N)(=O)=O)cc1	none
CCC(=O)Nc1ccccc1Sc1c(C)c(C)nc2nc(-c3ccccc3)nn12	FECH block active
O=C(CN1CCCN(Cc2ccccc2Cl)S1(=O)=O)Nc1cc(F)ccc1F	none
CCOC(=O)Cn1c(=O)n(-c2ccc(F)cc2)c2nc(-c3ccccc3Cl)nc(C(N)=O)c21	none
COc1ccccc1CNC(=O)c1nc[nH]c1C(=O)NCc1ccccc1	FECH block active
CCN1C(SCc2ccc(N3CCCC3=O)cc2)=NS(=O)(=O)c2ccccc21	FECH block active
COc1ccc(N2C(=O)N(Cc3ccc(C(C)(C)C)cc3)c3ccccc3S2(=O)=O)cc1OC	none
CCN(CC)CCCNC(=O)C1CCN(c2ccc(-c3ccccc3)nn2)CC1	none
Cc1cc(N(C)C)nc(N2CCN(S(=O)(=O)c3ccc(F)cc3)CC2)n1	FECH block active
CCN(CC)c1ncc(NS(=O)(=O)c2ccc(OC)cc2)cc1C(=O)O	none
O=C(Nc1nc2n(n1)C(c1ccccc1Cl)C=C(c1ccc(Cl)cc1)N2)c1ccc(F)cc1 (stereo not given)	none
CCc1ccccc1NC(=O)CN1CCN(Cc2ccccc2C)S1(=O)=O	none
COc1cccc(CNc2ncnc3oc4c(c23)CCCC4)c1	none
COc1ccccc1CNC(=O)c1nc[nH]c1C(=O)N1CCC(O)(c2ccc(Cl)cc2)CC1	FECH block active
Cc1ccc(-c2nnc(-c3nc(NCCc4cnc[nH]4)c4ccccc4n3)o2)cc1	none
Cc1nc2nc(-c3ccccc3)nn2c(Sc2ccccc2NC(=O)c2c(F)cccc2F)c1C	none
CO[C@H]1COC[C@@H]1NCC(=O)Nc1cccc(F)c1C	none
COc1ccc(S(N)(=O)=O)cc1-c1noc(C2CCCCC2)n1	none
O=C1CN(Cc2ccccc2)S(=O)(=O)c2ccccc2N1Cc1ccccc1F	FECH block active
CCCc1cc(Sc2ccc(NC(=O)Nc3cccc(Cl)c3)cc2)n2ncnc2n1	none
Cc1ccc(C2=CC(c3c(F)cccc3Cl)n3nc(NS(=O)(=O)c4ccccc4)nc3N2)cc1 (stereo not given)	none
COc1ccc(CNC(=O)C2CCCN2S(=O)(=O)c2ccc3c(c2)CCCC(=O)N3)cc1 (stereo not given)	none
CC(=O)c1ccc(N2CCN(S(=O)(=O)c3cc(C(=O)N4CCCCC4)cs3)CC2)cc1	none
CC(=O)Nc1ccc(S(=O)(=O)N2CCN(c3nc(C)cc(N4CCCC4)n3)CC2)cc1	none
CN(Cc1ccc2cccc(Cl)c2n1)Cc1ncc[nH]1	none
O=C(NCc1ccccc1)c1nc[nH]c1C(=O)N1CCCCCC1	none
CCN(CCc1nc2ccc(C)cc2[nH]1)C(=O)c1cnn2cc(CCO)cnc12	none
COc1ccc(CC(=O)Nc2ccc(Nc3nc(C)cc(N(C)C)n3)cc2)cc1	none
CCN(CC)CCCNC(=O)C1CCN(c2ccc(-c3cccc(C)c3)nn2)CC1	FECH block active
CCC(c1ccncc1)n1ccnc1-c1nc[nH]c1C (stereo not given)	none
CCN1C(SCC(=O)N2CCN(c3ccccc3F)CC2)=NS(=O)(=O)c2ccccc21	none
Cc1cc(C)c(S(=O)(=O)NCCn2c(CCc3ccccc3)nc3cccnc32)cc1C	none
CC(C)Cc1ccc(S(=O)(=O)NCc2nc3cccnc3n2C)cc1	none
O=C1CN(Cc2ccc(F)cc2)S(=O)(=O)c2ccccc2N1Cc1ccccc1	none
CCc1c(C)nc2ncnn2c1Sc1ccccc1NC(=O)c1cc(OC)cc(OC)c1	none
Cc1ccc2nc(C3CCCN3Cc3noc(-c4ccco4)n3)[nH]c2c1 (stereo not given)	none
CCN(CC)C(=O)N1CCOc2c(O)cc(-c3cccc(Cl)c3)cc2C1	none
CNC(=O)CC1C(=O)NCCN1CC(=O)NCCc1ccc(Cl)cc1 (stereo not given)	none
Cc1nc2nc(C)c(NC(=O)Nc3cccc(Cl)c3)c(=O)n2[nH]1	none
Cc1ccc(-c2cc(N3CCN(S(=O)(=O)c4ccc(Br)cc4)CC3)ncn2)cc1	FECH block active
O=C(CSc1ccncc1)N1CCCC(c2ccccc2)C1 (stereo not given)	none
COc1ccccc1NC(=O)CN1CCCN(Cc2cccc(C)c2)S1(=O)=O	FECH block active
Cc1cc(C)cc(C(=O)Nc2cc(C)nn2-c2ncnc3c2cnn3-c2ccc(Cl)cc2)c1	none
Cc1ccc(S(=O)(=O)N(CCOc2ccccc2)c2nc3nc(C)cc(C)n3n2)cc1	none
O=C(Nc1nc2n(n1)C(c1ccccc1)C=C(c1ccc(Cl)cc1)N2)c1ccc(Cl)cc1 (stereo not given)	none
O=C(CN1c2ccc(Br)cc2-c2ccccc2S1(=O)=O)NCc1cccnc1	FECH block active
c1ccc(CC2(Cc3ccccc3)NCCc3[nH]cnc32)cc1	none
COc1ccccc1CNC(=O)c1[nH]cnc1C(=O)NCCc1c[nH]c2ccccc12	none
CCOc1ccc(CC(=O)NC2CC(=O)N(c3ccc(F)cc3)C2)cc1 (stereo not given)	none
